In PubChem BioAssay:

Target: 6-phosphogluconate dehydrogenase, decarboxylating (Homo sapiens) (UniProt P52209)
Assay: inhibition of human phosphogluconate dehydrogenase – biochemical, recombinant enzyme, NADPH absorbance, primary screen (AID 1159550)
Conditions: recombinant 6PGD, NADPH absorbance 341 nm; at 10 µM; active compounds read high;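 active = at least 20% inhibition of 6-phosphogluconate dehydrogenase activity; inactive = the rest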

Sequence of 6-phosphogluconate dehydrogenase, decarboxylating (Homo sapiens) (P52209 whole entry, looked up): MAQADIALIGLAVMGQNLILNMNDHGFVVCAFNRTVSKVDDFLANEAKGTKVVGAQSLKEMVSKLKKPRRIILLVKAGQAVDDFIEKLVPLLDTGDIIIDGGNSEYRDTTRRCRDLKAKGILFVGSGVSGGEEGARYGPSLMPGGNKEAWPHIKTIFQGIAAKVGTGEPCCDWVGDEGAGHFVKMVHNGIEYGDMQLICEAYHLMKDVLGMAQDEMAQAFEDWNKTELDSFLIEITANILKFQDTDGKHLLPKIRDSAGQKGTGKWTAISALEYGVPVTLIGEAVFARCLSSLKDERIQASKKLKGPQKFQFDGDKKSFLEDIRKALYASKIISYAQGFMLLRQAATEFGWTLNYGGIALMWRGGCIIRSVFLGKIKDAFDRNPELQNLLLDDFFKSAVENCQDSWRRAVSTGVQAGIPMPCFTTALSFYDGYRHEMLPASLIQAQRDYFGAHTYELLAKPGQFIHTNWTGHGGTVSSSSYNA

inhibition, inactive:
O=c1[nH]cc(F)c(=O)[nH]1 -1.95%
CCc1nc(N)nc(N)c1-c1ccc(Cl)cc1 5.34%
CCc1cccc2c3c([nH]c12)C(CC)(CC(=O)O)OCC3 (centres undefined) -23.2%
Nc1ncn([C@@H]2O[C@H](CO)[C@@H](O)[C@H]2O)c(=O)n1 4.17%
Cc1ccccc1C(OCCN(C)C)c1ccccc1 (centres undefined) 5.27%
Cc1ccc(C)c(OCCCC(C)(C)C(=O)O)c1 -2.35%
NC(=O)c1cnccn1 -8.25%
CCCCCCNC(=O)n1cc(F)c(=O)[nH]c1=O 1.06%
COC1=CC(=O)C[C@@H](C)[C@]12Oc1c(Cl)c(OC)cc(OC)c1C2=O 1.41%
Cc1ncc([N+](=O)[O-])n1CC(C)O (centres undefined) -1.51%
N[C@@H](C(=O)N[C@@H]1C(=O)N2C(C(=O)O)=C(Cl)CS[C@H]12)c1ccccc1 -9.98%
CO[C@@]1(NC(=O)Cc2cccs2)C(=O)N2C(C(=O)O)=C(COC(N)=O)CS[C@@H]21 8.52%
OCCN1CCN(CCCN2c3ccccc3Sc3ccc(C(F)(F)F)cc32)CC1 10.2%
CN(C)CCOC(c1ccc(Cl)cc1)c1ccccn1 (centres undefined) 8.32%
Cc1onc(-c2c(Cl)cccc2Cl)c1C(=O)N[C@@H]1C(=O)N2[C@@H]1SC(C)(C)[C@@H]2C(=O)O -8.13%
COc1cc2nc(N(C)CCCNC(=O)C3CCCO3)nc(N)c2cc1OC (centres undefined) 0.608%
NS(=O)(=O)c1cc(C2(O)NC(=O)c3ccccc32)ccc1Cl (centres undefined) 7.34%
CN(C)CCc1c[nH]c2ccc(C[C@H]3COC(=O)N3)cc12 8.76%
Cc1ccc(-c2cc(C(F)(F)F)nn2-c2ccc(S(N)(=O)=O)cc2)cc1 13.7%
CN[C@H]1CC[C@@H](c2ccc(Cl)c(Cl)c2)c2ccccc21 -2.43%
O=S(=O)(O)CCS 6.93%
C/C=C/C(=O)N(CC)c1ccccc1C -11.5%
COc1ccc(OC)c(C(O)CNC(=O)CN)c1 (centres undefined) -19.4%
Cn1cnc([N+](=O)[O-])c1Sc1ncnc2nc[nH]c12 2.32%
c1ccc2[nH]c(-c3cscn3)nc2c1 2.18%
CCCNCC(O)COc1ccccc1C(=O)CCc1ccccc1 (centres undefined) -5.6%
NC(=O)N1c2ccccc2CC(=O)c2ccccc21 8.8%
Cc1cn([C@H]2C[C@H](N=[N+]=[N-])[C@@H](CO)O2)c(=O)[nH]c1=O 13.6%
CN(CCOc1ccc(CC2SC(=O)NC2=O)cc1)c1ccccn1 (centres undefined) -0.784%
COc1ccccc1OCC(O)COC(N)=O (centres undefined) -17.6%
OC(CCN1CCCC1)(c1ccccc1)C1CCCCC1 (centres undefined) -21.9%
O=C1C(CCS(=O)c2ccccc2)C(=O)N(c2ccccc2)N1c1ccccc1 (centres undefined) -6.96%
COC(=O)Nc1nc2ccc(C(=O)c3ccccc3)cc2[nH]1 0.811%
CCn1cc(C(=O)O)c(=O)c2cc(F)c(N3CCN(C)CC3)cc21 5%
CN1CCCC(n2nc(Cc3ccc(Cl)cc3)c3ccccc3c2=O)CC1 (centres undefined) 6.29%
NCc1ccc(S(N)(=O)=O)cc1 -1.59%
Clc1ccc2c(c1)C(N1CCNCC1)=Nc1ccccc1O2 -21.3%
CC(C)(C)NCC(O)COc1cccc2c1C[C@H](O)[C@H](O)C2 (some centres undefined) 6.69%
NS(=O)(=O)c1cc2c(cc1Cl)NC=NS2(=O)=O 11.5%
